Records with an inconclusive call do not appear. The source made the active and inactive calls. Calls come from the whole dose curve; as a rule, active = well fitted cell-killing curve with a large enough effect; inconclusive = small, poorly fitted or top-dose-only effect, or effect the other way; inactive = no such curve, though single readings can be large or run the other way.

Experimental findings from PubChem BioAssay (NCATS) are described below.
Potency is the fitted concentration of half-maximal effect.

A short description of the test: Quantitative High-Throughput drug screen in 47 multiple myeloma cell lines against the NCATS MIPE library collection: XG1_PLB cell viability assay (AID 1919866). Note: nearly all actives have a fitted effect of over 35% in size. To be noted: CellTiter-Glo ATP, 48 h; series mostly up to 45.8 µM. The source says: PI: Beverly A. Mock Ph.D.
Laboratory of Cancer Biology and Genetics,
Center for Cancer Research, National Cancer Institute,
National Institute of Health, Bethesda, Maryland
Drug resistance and disease progression are common in multiple myeloma (MM) patients, underscoring the need for new therapeutic combinations. […] We hypothesized that effective combinations would reduce MYC expression and enhance p16 activity. […] These preclinical data identify potentially useful drug combinations for evaluation in drug-resistant MM and reveal potential mechanisms of combined drug sensitivity.
Described herein is the primary MIPE qHTS used to cherrypick compounds. Validated compounds were then further tested for potential synergistic activiy.
[1] Peat TJ, Gaikwad SM, Dubois W, Gyabaah-Kessie N, Zhang S, Gorjifard S, Phyo Z, Andres M, Hughitt VK, Simpson RM, Miller MA, Girvin AT, Taylor A, Williams D, D'Antonio N, Zhang Y, Rajagopalan A, Flietner E, Wilson K, Zhang X, Shinn P, Klumpp-Thomas C, McKnight C, Itkin Z, Chen L, Kazandijian D, Zhang J, Michalowski AM, Simmons JK, Keats J, Thomas CJ, Mock BA. Drug combinations identified by high-throughput screening promote cell cycle transition and upregulate Smad pathways in myeloma. Cancer Lett. 2023 Aug 1;568:216284. doi: 10.1016/j.canlet.2023.216284. Epub 2023 Jun 24. PMID: 37356470; PMCID: PMC10408729.
SEQUENCE No. (e.g., 1, 2, 3, etc.); […] (e.g., Cells, Incubation, Reagent, etc.); VALUE and DESCRIPTION.
1; Cells; 5 uL; white, solid bottom 1536-well Greiner assay plate.
2; Compounds; 23 nL; Kalypsis pin tool (Wako USA) equipped with a 1536-well pin head to transfer to the assay plates.
3; Incubation; 48 hours; 37C incubation.
4; Reagent;5uL; CellTiter Glo (Promega).
5; Detector; 425V; Luminescence; Viewlux PerkinElmer.
NOTES (numbers refer to Sequence numbers above)
1. The cell-based screening methods employed in this study were like those previously published. Briefly, the corresponding myeloma cell lines were screened in 1,536-well plates with 500 cells, 5-uL per well for inhibition of cell viability (assessed by measuring ATP levels with CellTiterGlo).
2. NCATS MIPE 4.0 library of approved and investigational drugs were added using the Kalypsis pin tool. Wells treated with DMSO only for 100% viability and media only for 0% viability were used as controls.
3. The assay plates were covered and incubated for 48 hours in a 37C, 5% CO2 incubator with controlled humidity.
4. After 48 hours, CellTilter-GloTM luminescent substrate mix (Promega) reagent was added to the assay plate and plates we incubated for 5 min at room temperature.
5. Signal was measured as median relative luminescence units on a ViewLux (PerkinElmer) multiplate reader.
[1] Heske CM, Davis MI, Baumgart JT, Wilson K, Gormally MV, Chen L, Zhang X, Ceribelli M, Duveau DY, Guha R, Ferrer M, Arnaldez FI, Ji J, Tran HL, Zhang Y, Mendoza A, Helman LJ, Thomas CJ. Matrix Screen Identifies Synergistic Combination of PARP Inhibitors and Nicotinamide Phosphoribosyltransferase (NAMPT) Inhibitors in Ewing Sarcoma. Clin Cancer Res. 2017 Dec 1;23(23):7301-7311. doi: 10.1158/1078-0432.CCR-17-1121. Epub 2017 Sep 12. PMID: 28899971; PMCID: PMC6636827.
In general terms: ATP-based viability assays read luminescence as a measure of living cells.
As for `CN[C@H]1[C@@H](O[C@@H]2[C@H](O[C@@H]3[C@@H](O)[C@@H](O)[C@@H](N=C(N)N)[C@@H](O)[C@@H]3N=C(N)N)O[C@H](C)[C@@]2(O)C=O)O[C@@H](CO)[C@@H](O)[C@H]1O`, the Potency entry was “inactive”.

For the compound `COc1ccc(-c2cc3nccn3c(Nc3ncccc3C(N)=O)n2)cc1OC`, the Potency is 1.05 µM (active).

With `Cc1cc2c(cc1C1(c3ccc(C(=O)O)cn3)CC1)C(C)(C)CCC2(C)C`, the Potency entry is “inactive”.

For the compound `Cc1cc(NC(=O)Nc2ccc(N(C)C)cc2)c2cc(F)cc(F)c2n1`, the Potency is 3.32 µM (active).

`O=C(c1ccc(C(=O)N2CCC(N3CCCC3)CC2)c(Nc2ccccc2)c1)N1CCC(N2CCCC2)CC1`: the Potency result was “inactive”.

As to `Cc1c(-c2cccc3c(CCCOc4cccc5ccccc45)c(C(=O)O)n(Cc4cccnc4)c23)c(COc2ccc(N3CCN([S+](=O)([O-])N(C)C)CC3)cc2)nn1C`, the Potency result was “inactive”.

Take `O=C(O)CCC=CCC[C@@H]1[C@H](N2CCCCC2)[C@@H](O)C[C@@H]1OCc1ccc(-c2ccccc2)cc1`: the Potency entry is “inactive”.

Turning to `CC(NCCc1ccc(O)cc1)C(O)c1ccc(O)cc1` (stereo not given), the Potency entry was “inactive”.

Regarding `CCC(=O)NCC[C@@H]1CCc2ccc3c(c21)CCO3`, the Potency result was “inactive”.

With `COc1cc(F)c(C(C)C)cc1-c1ccc(C(F)(F)F)cc1CN1C(=O)O[C@H](c2cc(C(F)(F)F)cc(C(F)(F)F)c2)[C@@H]1C`, the Potency is 26.4 µM (active).

With `CCC=CC[C@H]1C(=O)CC[C@@H]1CC(=O)OC`, the Potency entry is “inactive”.

Regarding `CC(=O)OCC(=O)[C@@]12OC(C)(C)O[C@H]1C[C@H]1[C@@H]3C[C@H](F)C4=CC(=O)C=C[C@]4(C)[C@@]3(F)[C@@H](O)C[C@@]12C`, the Potency result is “inactive”.

Take `CN[C@@H]1CN(c2ccc3c(=O)c(C(=O)O)cn(-c4nccs4)c3n2)C[C@@H]1OC`: the Potency was 7.24 µM (active).

Consider `NC(=O)c1noc([C@H](CCCC2CCCCC2)CC(=O)NO)n1`, for which the Potency was 16.6 µM (active).

For the compound `CC=C1C2C=C(C)CC1(N)c1ccc(=O)[nH]c1C2` (stereo not given), the Potency result is “inactive”.

As to `CC[C@H](C=C[C@@H](C)[C@H]1CC[C@H]2[C@@H]3CC=C4C[C@@H](O)CC[C@]4(C)[C@@H]3CC[C@]12C)C(C)C`, the Potency was 1.02 µM (active).

Consider `O=C(CO)N1CCC(c2[nH]nc(-c3ccc(Cl)cc3)c2-c2ccncn2)CC1`, for which the Potency entry is “inactive”.

In the case of `NC(N)=Nc1nc(CSCCC(N)=NS(N)(=O)=O)cs1`, the Potency is 14.8 µM (active).

Regarding `C[C@]12C=CC(=O)C=C1CC[C@@H]1[C@@H]2[C@@H](O)C[C@@]2(C)[C@@H]1CC[C@]2(O)C(=O)CO`, the Potency entry was “inactive”.

As to `CCc1cccc(CC)c1NC(=O)N1Cc2[nH]nc(NC(=O)c3ccc(N4CCN(C)CC4)cc3)c2C1`, the Potency was 0.935 µM (active).

On to `C[C@@H]1C[C@H]2[C@@H]3CCC4=CC(=O)C=C[C@]4(C)[C@@]3(F)[C@@H](O)C[C@]2(C)[C@@]1(O)C(=O)CO`, for which the Potency result is “inactive”.

Regarding `CNc1nc(-c2ccc3c(N)n[nH]c3c2)cc(N2C[C@@H](C(=O)NC3CCCCC3)CC[C@@H]2C)n1`, the Potency was 20.9 µM (active).

As for `CO[C@H]1/C=C\O[C@@]2(C)Oc3c(C)c(O)c4c(O)c(c5c(nc6cc(C)ccn65)c4c3C2=O)NC(=O)C(C)=CC=C[C@H](C)[C@H](O)[C@@H](C)[C@@H](O)[C@@H](C)[C@H](OC(C)=O)[C@H]1C`, the Potency result is “inactive”.

For the compound `NCc1c[nH]c(=S)n1[C@H]1CCc2c(F)cc(F)cc2C1`, the Potency was 9.35 µM (active).

As to `CC(=O)N1CCN(c2ccc(OCc3nn(C)c(C)c3-c3cccc4c(CCCOc5cc(C)c(Cl)c(C)c5)c(C(=O)O)n(Cc5cccnc5)c34)cc2)CC1`, the Potency is 5.9 µM (active).

In the case of `CN1CCN(c2ncc(-c3cc(Cl)cc(Cl)c3Cl)c(N)n2)CC1`, the Potency was 7.43 µM (active).

As to `COc1cc(Cl)cn2c(-c3cccc(NC4CNC4)n3)cnc12`, the Potency is 11.8 µM (active).

As to `OC(c1cc(C(F)(F)F)nc2c(C(F)(F)F)cccc12)C1CCCCN1` (stereo not given), the Potency was 14.8 µM (active).

Regarding `Oc1cc(O)cc(C=Cc2ccc(O)c(O)c2)c1`, the Potency is 8.33 µM (active).

For the compound `N[C@@H](CC(=O)N1CCn2c(nnc2C(F)(F)F)C1)Cc1cc(F)c(F)cc1F`, the Potency entry is “inactive”.

Regarding `Nc1ncnc2c1ncn2[C@@H]1O[C@H](CO)[C@@H](O)[C@@H]1O`, the Potency was 0.935 µM (active).

Turning to `N#CC1(c2cccc(C(=O)Nc3cc(Oc4ccc5nc(NC(=O)C6CC6)sc5n4)ccc3F)c2Cl)CC1`, the Potency was 2.35 µM (active).

For `COc1cc([C@H]2Oc3cc([C@H]4Oc5cc(O)cc(O)c5C(=O)[C@H]4O)ccc3O[C@H]2CO)ccc1O`, the Potency is 16.6 µM (active).

On to `C[C@@]1(C(=O)Nc2ccc(F)nc2)CCCN1c1nc(Nc2cc(C3CC3)[nH]n2)c2cccn2n1`, for which the Potency was 0.0743 µM (active).

Regarding `CCNC(=O)c1noc(-c2cc(C(C)C)c(O)cc2O)c1-c1ccc(CN2CCOCC2)cc1`, the Potency is 0.0743 µM (active).

On to `COC(=O)[C@H](c1ccccc1Cl)N1CCc2sccc2C1`, for which the Potency entry was “inactive”.

As for `O=S(=O)(NCCNCC=Cc1ccc(Br)cc1)c1cccc2cnccc12`, the Potency is 5.26 µM (active).

Consider `COc1ccc(-c2nc3ccc(C4=NNC(=O)CC4C)cc3[nH]2)cc1` (stereo not given), for which the Potency entry was “inactive”.

In the case of `CCOc1ccccc1N=Nc1c(C)[nH]n(-c2nc(-c3ccccc3)cs2)c1=O`, the Potency is 1.05 µM (active).

As to `C=CC[N+]1([C@H]2C[C@H]3[C@@H]4CC[C@H]5C[C@H](O)[C@@H](N6CCOCC6)C[C@]5(C)[C@@H]4CC[C@]3(C)[C@H]2OC(C)=O)CCCC1`, the Potency entry was “inactive”.
